For assay [1], the target named is Tyrosine-protein kinase CSK (Homo sapiens) (UniProt P41240). The note with it: at 1 µM.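 Also: each value is an averaged inhibition reading.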
Assay [2] has as its target T1, Discoidin domain-containing receptor 2 (Homo sapiens) (UniProt Q16832).
T1 sequence (whole entry): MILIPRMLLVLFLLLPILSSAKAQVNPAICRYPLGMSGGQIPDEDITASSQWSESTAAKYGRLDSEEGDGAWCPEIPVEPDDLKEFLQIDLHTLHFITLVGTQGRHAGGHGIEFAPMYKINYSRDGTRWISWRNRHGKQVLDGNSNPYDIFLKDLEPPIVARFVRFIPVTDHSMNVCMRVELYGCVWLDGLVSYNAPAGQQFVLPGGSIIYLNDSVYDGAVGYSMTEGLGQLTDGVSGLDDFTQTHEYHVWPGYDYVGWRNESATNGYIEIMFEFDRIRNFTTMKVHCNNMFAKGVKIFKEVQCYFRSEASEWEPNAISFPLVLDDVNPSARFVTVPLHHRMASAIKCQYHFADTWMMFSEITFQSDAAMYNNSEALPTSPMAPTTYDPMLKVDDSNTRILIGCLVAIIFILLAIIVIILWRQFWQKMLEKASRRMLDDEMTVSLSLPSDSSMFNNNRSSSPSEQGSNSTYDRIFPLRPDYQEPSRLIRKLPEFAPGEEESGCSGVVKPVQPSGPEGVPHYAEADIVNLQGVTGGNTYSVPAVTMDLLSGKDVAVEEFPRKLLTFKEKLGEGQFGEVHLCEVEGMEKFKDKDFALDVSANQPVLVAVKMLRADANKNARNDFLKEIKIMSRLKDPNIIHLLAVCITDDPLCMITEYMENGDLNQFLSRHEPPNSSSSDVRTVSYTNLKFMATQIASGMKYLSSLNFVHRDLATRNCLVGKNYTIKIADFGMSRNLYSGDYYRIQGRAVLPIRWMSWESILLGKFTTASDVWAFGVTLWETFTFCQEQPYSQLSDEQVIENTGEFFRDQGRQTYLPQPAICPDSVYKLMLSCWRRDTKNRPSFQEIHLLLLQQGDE
The note with it: at 0.1 µM.

Assay [3] deals with T1, Discoidin domain-containing receptor 2 (Homo sapiens). The settings on record: at 1 µM.
For assay [4], the target named is Epidermal growth factor receptor (Homo sapiens) (UniProt P00533). The settings on record: at 0.1 µM.
Assay [5] shares this target. The note with it: at 1 µM.
Assay [6] concerns Epidermal growth factor receptor (Homo sapiens), P00533 [L858R]. The note with it: at 0.1 µM.
Epidermal growth factor receptor (Homo sapiens), P00533 [L858R], sequence (P00533 whole entry L858R): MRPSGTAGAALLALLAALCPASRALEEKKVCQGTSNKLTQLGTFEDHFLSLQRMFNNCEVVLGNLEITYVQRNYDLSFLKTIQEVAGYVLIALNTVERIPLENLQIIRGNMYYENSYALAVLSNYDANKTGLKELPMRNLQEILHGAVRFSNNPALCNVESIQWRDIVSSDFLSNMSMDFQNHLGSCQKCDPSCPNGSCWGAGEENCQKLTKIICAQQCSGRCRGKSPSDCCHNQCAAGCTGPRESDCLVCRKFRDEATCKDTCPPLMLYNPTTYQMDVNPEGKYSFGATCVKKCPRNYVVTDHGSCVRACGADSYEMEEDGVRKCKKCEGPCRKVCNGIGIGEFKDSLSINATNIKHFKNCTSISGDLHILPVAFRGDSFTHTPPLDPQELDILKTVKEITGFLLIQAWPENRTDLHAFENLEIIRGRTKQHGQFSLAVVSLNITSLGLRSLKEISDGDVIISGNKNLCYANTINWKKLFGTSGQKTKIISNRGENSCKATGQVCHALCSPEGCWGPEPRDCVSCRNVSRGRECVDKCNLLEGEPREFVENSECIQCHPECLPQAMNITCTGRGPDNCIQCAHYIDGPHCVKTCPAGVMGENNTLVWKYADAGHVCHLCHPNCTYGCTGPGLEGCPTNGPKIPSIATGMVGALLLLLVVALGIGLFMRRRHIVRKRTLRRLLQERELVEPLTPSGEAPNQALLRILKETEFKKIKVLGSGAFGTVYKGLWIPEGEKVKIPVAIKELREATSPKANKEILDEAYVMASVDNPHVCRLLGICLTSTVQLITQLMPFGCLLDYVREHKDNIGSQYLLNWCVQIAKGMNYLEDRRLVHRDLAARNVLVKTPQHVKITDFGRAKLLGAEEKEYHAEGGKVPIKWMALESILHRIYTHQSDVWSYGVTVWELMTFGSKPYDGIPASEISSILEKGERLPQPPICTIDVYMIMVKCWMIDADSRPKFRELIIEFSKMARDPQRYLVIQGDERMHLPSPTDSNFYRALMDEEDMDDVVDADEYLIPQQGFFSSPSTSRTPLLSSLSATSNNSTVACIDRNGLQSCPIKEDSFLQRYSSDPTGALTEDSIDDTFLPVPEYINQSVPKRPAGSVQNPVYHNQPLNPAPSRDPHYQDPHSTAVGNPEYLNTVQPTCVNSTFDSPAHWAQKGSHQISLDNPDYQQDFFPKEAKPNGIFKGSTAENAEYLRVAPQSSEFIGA
Assay [7] has the same test system. The settings on record: at 1 µM.
The test system of assay [8] is Epidermal growth factor receptor (Homo sapiens), P00533 [L861Q]. The settings on record: at 0.1 µM.
Epidermal growth factor receptor (Homo sapiens), P00533 [L861Q], sequence (P00533 whole entry L861Q): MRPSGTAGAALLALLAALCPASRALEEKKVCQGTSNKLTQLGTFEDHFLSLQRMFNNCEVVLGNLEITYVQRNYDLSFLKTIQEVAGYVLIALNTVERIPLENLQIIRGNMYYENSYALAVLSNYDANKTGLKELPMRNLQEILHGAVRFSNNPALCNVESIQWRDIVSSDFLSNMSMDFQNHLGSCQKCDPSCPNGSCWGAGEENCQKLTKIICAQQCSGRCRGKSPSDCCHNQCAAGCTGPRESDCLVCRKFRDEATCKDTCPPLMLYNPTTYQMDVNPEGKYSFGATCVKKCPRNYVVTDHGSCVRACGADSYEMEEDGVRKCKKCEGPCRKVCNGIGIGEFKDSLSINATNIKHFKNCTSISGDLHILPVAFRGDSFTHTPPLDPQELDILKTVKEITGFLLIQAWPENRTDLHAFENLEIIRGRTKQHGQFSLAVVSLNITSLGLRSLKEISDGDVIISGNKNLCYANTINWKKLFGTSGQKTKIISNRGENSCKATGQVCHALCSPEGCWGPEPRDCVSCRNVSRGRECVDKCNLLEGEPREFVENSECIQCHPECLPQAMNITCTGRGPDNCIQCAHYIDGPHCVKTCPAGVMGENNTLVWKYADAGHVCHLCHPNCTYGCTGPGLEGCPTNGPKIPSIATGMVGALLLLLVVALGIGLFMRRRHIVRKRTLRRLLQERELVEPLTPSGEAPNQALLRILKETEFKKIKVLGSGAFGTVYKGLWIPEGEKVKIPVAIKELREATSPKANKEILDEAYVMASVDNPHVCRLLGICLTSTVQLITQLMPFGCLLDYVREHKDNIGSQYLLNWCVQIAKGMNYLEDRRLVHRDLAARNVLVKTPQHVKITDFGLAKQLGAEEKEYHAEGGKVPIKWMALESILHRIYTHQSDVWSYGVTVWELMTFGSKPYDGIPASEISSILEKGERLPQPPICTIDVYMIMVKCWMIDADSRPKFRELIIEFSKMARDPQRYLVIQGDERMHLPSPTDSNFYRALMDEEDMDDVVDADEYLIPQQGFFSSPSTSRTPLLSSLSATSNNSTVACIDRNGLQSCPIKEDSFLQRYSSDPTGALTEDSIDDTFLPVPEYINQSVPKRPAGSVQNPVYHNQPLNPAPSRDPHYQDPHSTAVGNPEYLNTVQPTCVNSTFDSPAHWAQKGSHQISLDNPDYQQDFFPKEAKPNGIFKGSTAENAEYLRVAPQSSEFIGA
Assay [9] has the same test system. The note with it: at 1 µM.
Assay [10] concerns Epidermal growth factor receptor (Homo sapiens), P00533 [T790M]. The settings on record: at 0.1 µM.
Epidermal growth factor receptor (Homo sapiens), P00533 [T790M], sequence (P00533 whole entry T790M): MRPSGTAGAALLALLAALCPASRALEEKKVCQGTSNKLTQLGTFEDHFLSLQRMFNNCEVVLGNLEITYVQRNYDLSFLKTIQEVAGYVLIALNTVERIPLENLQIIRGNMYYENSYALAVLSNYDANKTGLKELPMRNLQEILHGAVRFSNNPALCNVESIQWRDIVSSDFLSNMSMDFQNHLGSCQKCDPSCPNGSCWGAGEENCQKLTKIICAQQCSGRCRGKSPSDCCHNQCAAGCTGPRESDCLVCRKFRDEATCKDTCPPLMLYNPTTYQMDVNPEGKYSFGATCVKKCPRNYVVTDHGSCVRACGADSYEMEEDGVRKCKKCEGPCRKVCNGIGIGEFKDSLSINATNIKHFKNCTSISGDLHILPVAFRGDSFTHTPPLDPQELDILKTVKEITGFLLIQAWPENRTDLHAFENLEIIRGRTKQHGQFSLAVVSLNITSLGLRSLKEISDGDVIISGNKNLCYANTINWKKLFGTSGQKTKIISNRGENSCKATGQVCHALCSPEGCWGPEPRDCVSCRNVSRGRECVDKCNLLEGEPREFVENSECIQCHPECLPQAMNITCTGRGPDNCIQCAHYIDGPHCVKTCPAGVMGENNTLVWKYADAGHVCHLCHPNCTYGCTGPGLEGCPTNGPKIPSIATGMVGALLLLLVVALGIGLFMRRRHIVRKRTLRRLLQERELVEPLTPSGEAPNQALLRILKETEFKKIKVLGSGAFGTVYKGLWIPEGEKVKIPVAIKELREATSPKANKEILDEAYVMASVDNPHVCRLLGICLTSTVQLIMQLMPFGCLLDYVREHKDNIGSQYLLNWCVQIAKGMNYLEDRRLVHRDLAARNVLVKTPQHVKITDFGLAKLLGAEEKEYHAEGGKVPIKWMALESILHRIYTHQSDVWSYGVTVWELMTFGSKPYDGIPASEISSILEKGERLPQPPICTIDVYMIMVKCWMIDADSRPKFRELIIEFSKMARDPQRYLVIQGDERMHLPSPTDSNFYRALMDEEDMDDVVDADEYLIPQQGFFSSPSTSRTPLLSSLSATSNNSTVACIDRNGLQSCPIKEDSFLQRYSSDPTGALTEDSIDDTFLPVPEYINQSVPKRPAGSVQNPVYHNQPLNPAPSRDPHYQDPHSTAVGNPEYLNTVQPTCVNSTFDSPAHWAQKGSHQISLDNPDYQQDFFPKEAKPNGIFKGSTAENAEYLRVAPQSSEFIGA
Assay [11] shares this test system. The note with it: at 1 µM.
For assay [12], the system named is Epidermal growth factor receptor (Homo sapiens), P00533 [L858R,T790M]. The note with it: at 0.1 µM.
Assay [13] has the same test system. The note with it: at 1 µM.
Assay [14] addresses Ephrin type-A receptor 2 (Homo sapiens) (UniProt P29317). The note with it: at 0.1 µM.
The target is the same in assay [15]. The settings on record: at 1 µM.
For assay [16], the target named is T2, Ephrin type-A receptor 3 (Homo sapiens) (UniProt P29320).
T2 sequence (whole entry): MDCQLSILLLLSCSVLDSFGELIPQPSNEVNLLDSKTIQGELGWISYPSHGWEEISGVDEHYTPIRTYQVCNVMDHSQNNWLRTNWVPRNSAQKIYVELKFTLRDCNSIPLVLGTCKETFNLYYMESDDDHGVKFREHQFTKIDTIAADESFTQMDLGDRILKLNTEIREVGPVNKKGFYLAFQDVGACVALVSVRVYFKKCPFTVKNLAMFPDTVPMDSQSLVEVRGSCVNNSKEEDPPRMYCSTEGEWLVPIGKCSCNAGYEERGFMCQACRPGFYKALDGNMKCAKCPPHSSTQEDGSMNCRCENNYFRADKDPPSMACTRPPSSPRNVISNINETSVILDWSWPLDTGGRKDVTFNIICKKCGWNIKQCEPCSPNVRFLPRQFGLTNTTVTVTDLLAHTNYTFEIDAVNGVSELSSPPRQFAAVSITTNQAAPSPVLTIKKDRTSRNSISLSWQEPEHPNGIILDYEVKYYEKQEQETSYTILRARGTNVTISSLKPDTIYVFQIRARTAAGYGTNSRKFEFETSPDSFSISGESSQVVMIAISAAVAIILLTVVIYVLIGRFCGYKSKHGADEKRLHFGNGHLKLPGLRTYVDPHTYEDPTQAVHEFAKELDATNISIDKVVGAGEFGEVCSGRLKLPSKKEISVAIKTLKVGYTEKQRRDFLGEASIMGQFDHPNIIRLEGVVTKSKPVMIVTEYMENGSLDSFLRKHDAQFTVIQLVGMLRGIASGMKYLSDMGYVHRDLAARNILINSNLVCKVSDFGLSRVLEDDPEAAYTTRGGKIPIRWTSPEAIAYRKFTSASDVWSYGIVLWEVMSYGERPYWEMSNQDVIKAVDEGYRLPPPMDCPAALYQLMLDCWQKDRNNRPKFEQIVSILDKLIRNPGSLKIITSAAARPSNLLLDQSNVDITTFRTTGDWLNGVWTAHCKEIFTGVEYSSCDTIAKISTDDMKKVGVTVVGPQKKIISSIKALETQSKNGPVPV
The settings on record: at 0.1 µM.

The target in assay [17] is T2, Ephrin type-A receptor 3 (Homo sapiens). The note with it: at 1 µM.
Assay [18] addresses Ephrin type-A receptor 4 (Homo sapiens) (UniProt P54764). The note with it: at 0.1 µM.
The target is the same in assay [19]. The note with it: at 1 µM.
For assay [20], the target named is T3, Ephrin type-B receptor 2 (Homo sapiens) (UniProt P29323).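 Also: reported as mean inhibition of EPHB2, from the GSK PKIS dataset.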
T3 sequence (whole entry): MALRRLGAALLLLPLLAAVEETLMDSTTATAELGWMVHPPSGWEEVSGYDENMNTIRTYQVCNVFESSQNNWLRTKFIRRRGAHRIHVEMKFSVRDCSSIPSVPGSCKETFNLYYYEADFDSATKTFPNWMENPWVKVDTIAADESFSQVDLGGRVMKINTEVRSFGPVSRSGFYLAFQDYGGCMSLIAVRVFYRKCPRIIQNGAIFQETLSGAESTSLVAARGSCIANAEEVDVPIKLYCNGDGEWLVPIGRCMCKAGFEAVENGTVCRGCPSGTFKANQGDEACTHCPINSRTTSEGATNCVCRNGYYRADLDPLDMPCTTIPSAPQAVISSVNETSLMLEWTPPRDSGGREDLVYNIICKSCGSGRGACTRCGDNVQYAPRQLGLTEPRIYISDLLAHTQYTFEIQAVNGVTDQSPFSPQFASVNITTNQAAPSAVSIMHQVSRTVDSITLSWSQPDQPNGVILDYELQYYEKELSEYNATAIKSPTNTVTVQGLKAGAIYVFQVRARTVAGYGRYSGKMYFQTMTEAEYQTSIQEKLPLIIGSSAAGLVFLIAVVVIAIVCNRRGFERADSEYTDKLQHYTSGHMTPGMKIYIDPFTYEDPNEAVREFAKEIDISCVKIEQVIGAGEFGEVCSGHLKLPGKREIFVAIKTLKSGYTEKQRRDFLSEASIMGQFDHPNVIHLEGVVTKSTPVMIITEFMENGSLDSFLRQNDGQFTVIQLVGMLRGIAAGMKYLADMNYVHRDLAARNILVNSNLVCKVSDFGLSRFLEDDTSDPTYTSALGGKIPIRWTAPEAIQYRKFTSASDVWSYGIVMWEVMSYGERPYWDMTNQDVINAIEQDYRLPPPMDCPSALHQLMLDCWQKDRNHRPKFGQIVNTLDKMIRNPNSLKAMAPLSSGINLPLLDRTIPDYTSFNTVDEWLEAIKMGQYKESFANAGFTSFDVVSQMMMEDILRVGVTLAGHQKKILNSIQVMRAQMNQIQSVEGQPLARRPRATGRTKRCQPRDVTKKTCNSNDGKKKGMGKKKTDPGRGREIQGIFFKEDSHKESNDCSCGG
The settings on record: at 0.1 µM.

The structures appear in SMILES notation.

Ephrin type-A receptor 2 (Homo sapiens), sequence (P29317 whole entry): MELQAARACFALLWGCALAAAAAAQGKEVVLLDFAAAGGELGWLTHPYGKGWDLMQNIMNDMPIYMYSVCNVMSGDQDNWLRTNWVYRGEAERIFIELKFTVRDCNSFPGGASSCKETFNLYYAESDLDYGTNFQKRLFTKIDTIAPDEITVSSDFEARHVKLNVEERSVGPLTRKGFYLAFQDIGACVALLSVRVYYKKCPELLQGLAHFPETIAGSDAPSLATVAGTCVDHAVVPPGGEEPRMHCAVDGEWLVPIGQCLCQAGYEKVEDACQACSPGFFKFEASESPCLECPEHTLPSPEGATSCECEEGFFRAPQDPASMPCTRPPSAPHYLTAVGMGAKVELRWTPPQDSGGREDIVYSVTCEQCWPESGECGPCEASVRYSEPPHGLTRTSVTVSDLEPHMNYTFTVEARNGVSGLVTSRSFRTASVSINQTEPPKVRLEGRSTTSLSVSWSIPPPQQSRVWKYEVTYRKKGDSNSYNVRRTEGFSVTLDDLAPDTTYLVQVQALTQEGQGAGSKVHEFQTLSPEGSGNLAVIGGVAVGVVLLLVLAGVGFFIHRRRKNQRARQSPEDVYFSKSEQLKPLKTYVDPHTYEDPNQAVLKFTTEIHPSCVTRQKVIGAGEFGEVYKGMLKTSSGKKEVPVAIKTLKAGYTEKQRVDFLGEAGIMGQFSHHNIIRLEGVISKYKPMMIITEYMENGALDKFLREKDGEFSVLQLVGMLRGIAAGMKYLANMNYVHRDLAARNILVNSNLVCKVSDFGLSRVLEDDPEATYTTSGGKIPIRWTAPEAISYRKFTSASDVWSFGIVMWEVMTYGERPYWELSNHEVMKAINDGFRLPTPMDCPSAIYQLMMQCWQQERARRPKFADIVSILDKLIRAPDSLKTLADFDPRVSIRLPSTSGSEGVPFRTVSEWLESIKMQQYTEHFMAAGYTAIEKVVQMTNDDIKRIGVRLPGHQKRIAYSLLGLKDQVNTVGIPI
Tyrosine-protein kinase CSK (Homo sapiens), sequence (P41240 2-450 limits assumed): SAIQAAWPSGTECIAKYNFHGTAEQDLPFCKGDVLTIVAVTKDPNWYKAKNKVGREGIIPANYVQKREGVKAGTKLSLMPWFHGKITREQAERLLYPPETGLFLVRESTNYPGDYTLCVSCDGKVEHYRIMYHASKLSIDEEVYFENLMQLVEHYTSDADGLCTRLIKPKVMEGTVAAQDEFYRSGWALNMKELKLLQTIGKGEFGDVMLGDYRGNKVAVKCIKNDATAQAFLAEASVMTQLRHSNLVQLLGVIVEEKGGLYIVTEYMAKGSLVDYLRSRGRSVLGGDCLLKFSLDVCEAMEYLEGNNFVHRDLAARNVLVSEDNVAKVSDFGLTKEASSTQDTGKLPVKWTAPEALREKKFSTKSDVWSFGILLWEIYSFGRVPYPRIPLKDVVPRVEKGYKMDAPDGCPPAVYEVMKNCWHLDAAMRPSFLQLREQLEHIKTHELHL

Consider `O=C(Nc1ccc(Oc2ccc3[nH]c(NC(=O)c4ccco4)nc3c2)cc1)Nc1cc(C(F)(F)F)ccc1F`, for which the inhibition is 35.3% in assay [1]; 60.3% in [2]; 80.2% in [3]; -1.7% in [4]; -1.45% in assay [5]; 0.69% in [6]. In addition, the inhibition in [7] is 0.69%; in assay [8], 0.16%; in assay [9] it was -2.44%; in assay [10] it was 0.07%; in assay [11], -1.32%; in assay [12], 1.13%. In addition, the inhibition in assay [13] is 0.64%; in assay [14], 18.8%; in assay [15], 82.8%; in assay [16], 4.15%; in [17], 15.9%; in assay [18], 36.3%. For the same compound, the inhibition came to 86.9% in assay [19] and 36.1% in [20].
As to `O=C1Nc2ccccc2/C1=C/Nc1ccc2[nH]c(=O)[nH]c2c1`, the inhibition stood at 9.18% in [1]; 5.46% in assay [2]; 8.62% in assay [3]; 4.63% in assay [4]; 7.94% in assay [5]; 3.53% in [6]. In addition, the inhibition in assay [7] turned out to be 6.79%; in assay [8], 4.1%; in assay [9], 6.47%; in [10], 3.08%; in [11], 7.07%; in [12] it was 4.62%. For the same compound, the inhibition in [13] is 3.05%; in assay [14], 2.36%; in [15], 3.88%; in [16], 5.7%; in assay [17], 9.27%; in assay [18] it was 12.9%. In addition, the inhibition in assay [19] is 16.3%; in [20] it was 15.9%.
Regarding `Cc1nc(-c2ccccc2)n2nc(NCCCN3CCOCC3)ncc12`, the inhibition in assay [1] turned out to be 1.69%; in assay [2], 1.13%; in assay [3], 1.28%; in [4], 5.65%; in assay [5], 7.11%; in assay [6] it was 1.69%. Also, the inhibition is 4.22% in assay [7]; 0.9% in assay [8]; 1.99% in assay [9]; -0.64% in [10]; 2% in [11]; -0.39% in [12]. The inhibition in [13] is 3.29%; in assay [14], 0.3%; in assay [15] it was -0.95%; in assay [16], 3.7%; in assay [17] it was 4.01%; in assay [18], 5.25%. The inhibition was 8.81% in assay [19] and -0.43% in assay [20].
On to `Cc1ccc(O)cc1Nc1ccnc2ccc(S(C)(=O)=O)cc12`, for which the inhibition came to 94.2% in assay [1]; 59.8% in assay [2]; 79.7% in [3]; 12.7% in assay [4]; 36.6% in assay [5]; 19.7% in assay [6]. For the same compound, the inhibition came out at 72.1% in [7]; 8.5% in [8]; 31.9% in assay [9]; 3.11% in assay [10]; 7.86% in [11]; 4.88% in assay [12]. In addition, the inhibition in [13] came out at 5.18%; in assay [14] it was 91.3%; in assay [15], 95.7%; in assay [16] it was 92.2%; in assay [17], 81.5%; in assay [18], 89.3%. Also, the inhibition in [19] was determined as 93.5%; in [20], 83.6%.
As for `CCCN1CCCC(c2ccc(Nc3nc(Nc4cc(F)ccc4C(N)=O)c4cc[nH]c4n3)c(OC)c2)C1` (stereo not given), the inhibition in [1] is 4.58%; in [2], 2.62%; in assay [3] it was 4.82%; in assay [4] it was 7.23%; in assay [5], 38%; in assay [6] it was 9.57%. Also, the inhibition in assay [7] turned out to be 37.5%; in assay [8] it was 7.28%; in assay [9], 28.4%; in assay [10] it was 32%; in assay [11] it was 79.3%; in assay [12], 55.5%. The inhibition in assay [13] is 85.6%; in assay [14], -1.17%; in assay [15], -1.1%; in [16], 3.86%; in assay [17] it was 4.27%; in assay [18], 8.97%. For the same compound, the inhibition came to 4.53% in [19] and 8.14% in assay [20].
As for `Cc1ccc(NC(=O)CC2CC2)cc1-c1ccc(C(=O)NCC2CC2)cc1`, the inhibition in assay [1] was 5.95%; in assay [2], 2.18%; in assay [3] it was 5.56%; in assay [4] it was 0.19%; in assay [5] it was 2.75%; in assay [6] it was 3.95%. The inhibition came to 4.15% in assay [7]; 1.88% in assay [8]; 4.52% in assay [9]; 2.03% in [10]; 2.09% in assay [11]; 0.02% in [12]. Also, the inhibition in assay [13] was determined as 0.35%; in [14] it was 0.66%; in assay [15], 1.4%; in assay [16], 3.45%; in [17] it was 4.59%; in assay [18], 8.26%. The inhibition worked out at 12.9% in [19] and 6.33% in [20].

For orientation: inhibition means the change of the read-out against control, counted positive when it falls.

For the origin of these results see ChEMBL document CHEMBL1961873, “Compounds: GSK PKIS; Assays: Nanosyn kinase panel” (2012).
